These entries were drawn from the full list. How many sequences the whole screen found active is unknown.
B1: il10ra_site1_sap_4_mot_HHH_b2_01447_af2_000000258_0001_1_20_H_._HHH_b1_07772_0001_0000100001_0000002_0_0001 (protein)
chain: SSSSDTRELYRLSREAMELLARGNPEEAEKVLEEAIEIAREAGDFNFLFNLEHVLKVIEQSSSSS
B2: il10ra_site1_sap_15_mot_HHH_b2_05813_000000266_0001_1_19_H_._ems_3hC_1310_0001_af2_0001_0000600040_0000002_0_0001 (protein)
chain: SSSSADEEFEFTREKYEEARELLQNGNPEEAEEVLEEAREYLKEAGNWAALFAVEVLLKQLSSSS
B3: il10ra_site1_normal_mot_HHH_b2_02537_000000065_0001_1_20_H_._HHH_b1_07925_0001_0000100001_0000001_0 (protein)
chain: SSSSTDEVFEFTRRVIEEASELFRNGNPEEAERVLEEAREYLEELGDELALRSVEHLLRAISSSS
B4: il10ra_site1_sap_19_mot_HHH_b1_05214_000000232_0001_38_57_H_._HHH_b2_00758_0001_0000400024_0000001_0_0001 (protein)
chain: SSSSDIRELYELSREAVELRHEGNPEEAEKVVEEAEELARELNNRVLLAVIEWLREAIETSSSSS
B5: il10ra_site1_sap_16_mot_HHH_b1_06789_af2_000000041_0001_1_20_H_._HHH_b2_05269_af2_0001_0000200010_0000002_0_0001 (protein)
chain: SSSSDVEEELRELLKELEELVEEGDEEKFLRVAMEALHLAFQARDEEVLQLLWELAKELASSSSS
B6: il10ra_site1_normal_mot_HHH_b2_02693_af2_000000213_0001_19_35_H_._HHH_b2_04275_0001_0000300016_0000001_0_af2pred_0001 (protein)
chain: SSSSSSEESEELLEQLEEALRRGDEELIARLVLEIARLAEELNDKELVEELLRLLVEHQSSSSSS
B7: il10ra_site1_normal_mot_8756ee2cf497b5429c717dfc0c0bcfd6_0001_000000186_0001_1_13_H_._HHH_b2_00624_0001_0000300028_0000001_0_af2pred_0001 (protein)
chain: SSSSSEEAEELYRLLREAAELHWEGNPEEARELLEEAEELAKEAGNLNALAVIRFLLEVAGSSSS
B8: il10ra_site1_normal_mot_HHH_b2_00943_af2_000000149_0001_1_17_H_._d3c612d18aab0e0945b39b51a1e20ad4_0001_1_af2_0001_0000500040_0000001_0_af2pred_0001 (protein)
chain: SAEEVLQRQVERDPDDASALHLLLLVLAAKEGDPELVQLLRRANELSREGNPEEAREILQEAIER
B9: il10ra_site1_sap_27_mot_104c758fc23488854646035ccb2100c6_0001_000000282_0001_15_29_H_._5a9d7fc92c57439179869c3e1d567c11_0001_0001_0000100005_0000001_0_0001_af2p … (protein)
chain: SSSSSPLEKKLEATTKYLKFCLSHNDLEGIKSGLIALKQLGDESGNEEAKKVAAEVEEKLKSSSS
B10: il10ra_site1_normal_mot_HHH_b1_01779_000000096_0001_43_57_H_._HHH_b2_08219_0001_0000100005_0000001_0_af2pred_0001 (protein)
chain: SSSSNKEEAERSVRLLLELAKRLEDPERARAALRDARRTAEYVNDPELEELVEEVEREVLSSSSS
B11: il10ra_site1_sap_19_mot_HHH_b2_02053_af2_000000006_0001_3_19_H_._HHH_b1_07370_0001_0000100001_0000002_0_0001 (protein)
chain: SSSSSDEEVEELLKEAEELAEEGNPEEAAKVLLEAVRLAIQAGDEEALQKVWEVVKELAKSSSSS
B12: il10ra_site1_sap_23_mot_HHH_b2_03708_000000000_0001_1_18_H_._HHH_b1_08343_0001_0000300038_0000001_0_0001 (protein)
chain: SSSSDLEKEIFHLLIEAYHLLQRGDEEEARELLEEAKELAEELNDPALLRAVEVLLAKLDSSSSS
B13: il10ra_site1_sap_14_mot_HHH_b2_05343_000000235_0001_19_35_H_._HHH_b2_05666_0001_0000600037_0000001_0_0001 (protein)
chain: SSSSDQEFYKAVEEAIEKAIKLEKNGNPEEAERLLEEILEKAEELGNWAARWSIRHLLELLSSSS
B14: il10ra_site1_sap_19_mot_HHH_b2_05984_000000071_0001_38_52_H_._919c246ba0fc10ef4578bdc7f1052ff8_0001_0001_0000100004_0000001_0_0001 (protein)
chain: NELEEELEELVERGDEEKVAELAVKVAKEKGSFSPEQLEALRRFIEALFRDNKKVAEHLARLVID
B15: il10ra_site1_normal_mot_HHH_b2_07579_000000275_0001_1_19_H_._HHH_b1_01139_af2_0001_0000300023_0000001_0_af2pred_0001 (protein)
chain: SSSSSEEKRKVLELLRKALEIEDKEEAEKVVEEAVRLAEELNDPLAAKLAEMLLEQLEKGSSSSS
B16: il10ra_site1_sap_25_mot_HHH_b2_07388_000000275_0001_18_35_H_._7abaf38a3307e851c9e6880adce6b300_0001_1_0001_0000100003_0000001_0_0001_af2pred_0001 (protein)
chain: SSSSDEEEEEVEKLLEELEKLLERGDREEVFRLFREAARIIAELRDEEAFRRLQELLKRLFSSSS
B17: il10ra_site1_normal_mot_HHH_b2_00345_af2_000000013_0001_42_56_H_._HHH_b2_01857_0001_0000400035_0000002_0 (protein)
chain: SSSSSDEEEEEVEELLEEAKHIEDHEKRIEILLEATHLALRAQDPELVQLVWEVFHRLIRSSSSS
B18: il10ra_site1_normal_mot_HHH_b1_02062_000000185_0001_1_20_H_._HHH_b1_08089_0001_0000100003_0000001_0_af2pred_0001 (protein)
chain: SSSSDVEERVEELFEEVEELLRQGDVEEAFKVSREMIELASENQDDEAAELAREASRLFARSSSS
B19: il10ra_site1_normal_mot_HHH_b1_00999_000000080_0001_41_55_H_._HHH_b2_01363_af2_0001_0000100001_0000002_0 (protein)
chain: SSSSSSEEVEEEVERLLEEAKEIEDPEEAMRVLLEALQIALRNNNKELLQLVWRIIKELGSSSSS
B20: il10ra_site1_normal_mot_HHH_b2_03220_af2_000000223_0001_23_40_H_._HHH_b1_01843_af2_0001_0000200015_0000002_0 (protein)
chain: SSSSSSSEAEEVWRLLREALHIDDEEEVQELLEEAKRLAEELNSEVLRIVIEFLERDLSSSSSSS
B21: il10ra_site1_sap_13_mot_HHH_b2_04993_000000082_0001_43_55_H_._0a28df53656836c8faf163f96bad2529_0001_1_af2_0001_0000100004_0000002_0_0001_af2pred_0001 (protein)
chain: SSSSDEEEERLEELLEEVEELLRQGDPEEAARLLFEVAKLAAELNDDEILKLVQELVHLLFSSSS
B22: il10ra_site1_normal_mot_HHH_b2_00475_000000107_0001_44_57_H_._HHH_b1_04904_0002_0000200015_0000002_0 (protein)
chain: SSSSDIIEVLYRLQHAVAKGDEEEIEELLEELEELLKKASEEERKYIEILLHFARAQLELLSSSS
B23: il10ra_site1_normal_mot_HHH_b2_02337_000000026_0001_38_52_H_._HHH_b1_01890_af2_0001_0000100004_0000001_1 (protein)
chain: SSSSDEEEKAEELIREAEELAENGNPEEAARVAQEALRLILELGDEEALQLLWEAVRRLARSSSS
B24: il10ra_site1_sap_21_mot_HHH_b1_06914_000000280_0001_1_18_H_._HHH_b2_08153_0001_0000400035_0000001_0_0001 (protein)
chain: SSSSSREELREEVEEVIEELEEKNDTKLLHRLMELYKRAAELGDEELVREIFEVLLRIVQKSSSS
B25: il10ra_site1_normal_mot_HHH_b1_01821_000000158_0001_23_39_H_._HHH_b1_01350_af2_0001_0000300008_0000001_0 (protein)
chain: SSSSSSDEEREEAEELLEEAKHVEDPERFIELILEAVRLALRSGDEELLQEIWELFKRKSSSSSS

Biological target: il10ra, Q13651
Sequence (Q13651 whole entry): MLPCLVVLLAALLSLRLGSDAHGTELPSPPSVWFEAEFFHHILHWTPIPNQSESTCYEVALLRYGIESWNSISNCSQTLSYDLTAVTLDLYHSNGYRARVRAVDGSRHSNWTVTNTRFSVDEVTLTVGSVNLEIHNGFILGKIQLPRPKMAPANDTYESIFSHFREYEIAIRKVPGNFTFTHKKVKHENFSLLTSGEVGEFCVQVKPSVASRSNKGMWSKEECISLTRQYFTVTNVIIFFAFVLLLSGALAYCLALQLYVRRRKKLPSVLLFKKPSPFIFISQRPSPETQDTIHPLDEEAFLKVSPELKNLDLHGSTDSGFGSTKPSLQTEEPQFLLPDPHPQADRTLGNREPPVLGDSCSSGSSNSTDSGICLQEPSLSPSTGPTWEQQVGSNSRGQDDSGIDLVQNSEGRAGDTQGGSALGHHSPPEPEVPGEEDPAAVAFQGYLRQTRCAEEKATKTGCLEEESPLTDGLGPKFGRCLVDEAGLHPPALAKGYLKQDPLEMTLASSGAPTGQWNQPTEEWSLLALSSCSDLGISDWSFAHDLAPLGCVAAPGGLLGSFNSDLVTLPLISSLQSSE
Assay: yeast display titration

Apparent Kd, inactive:
B1 no binding seen
B2 no binding seen
B3 no binding seen
B4 no binding seen
B5 no binding seen
B6 no binding seen
B7 no binding seen
B8 no binding seen
B9 no binding seen
B10 no binding seen
B11 no binding seen
B12 no binding seen
B13 no binding seen
B14 no binding seen
B15 no binding seen
B16 no binding seen
B17 no binding seen
B18 no binding seen
B19 no binding seen
B20 no binding seen
B21 no binding seen
B22 no binding seen
B23 no binding seen
B24 no binding seen
B25 no binding seen

Source: publication PMC10163288
